# Test results as given in ChEMBL document CHEMBL3988442, “University of Dundee, Small-Polar-MMV Screening Library” (2021).
# How the values were obtained:
# [1] = target: T1, Aspartate--tRNA(Asp/Asn) ligase (Mycobacterium tuberculosis (strain ATCC 25618 / H37Rv)) (UniProt P9WFW3); experiment: Assay for Asp RNA synthetase-1 from Mycobacterium tuberculosis; type: functional; parameters: scale not given: direction of the effect not stated beside the values; details: 30 µM; note: in the data most compounds retested in dose-response had high values
# T1 sequence (whole entry): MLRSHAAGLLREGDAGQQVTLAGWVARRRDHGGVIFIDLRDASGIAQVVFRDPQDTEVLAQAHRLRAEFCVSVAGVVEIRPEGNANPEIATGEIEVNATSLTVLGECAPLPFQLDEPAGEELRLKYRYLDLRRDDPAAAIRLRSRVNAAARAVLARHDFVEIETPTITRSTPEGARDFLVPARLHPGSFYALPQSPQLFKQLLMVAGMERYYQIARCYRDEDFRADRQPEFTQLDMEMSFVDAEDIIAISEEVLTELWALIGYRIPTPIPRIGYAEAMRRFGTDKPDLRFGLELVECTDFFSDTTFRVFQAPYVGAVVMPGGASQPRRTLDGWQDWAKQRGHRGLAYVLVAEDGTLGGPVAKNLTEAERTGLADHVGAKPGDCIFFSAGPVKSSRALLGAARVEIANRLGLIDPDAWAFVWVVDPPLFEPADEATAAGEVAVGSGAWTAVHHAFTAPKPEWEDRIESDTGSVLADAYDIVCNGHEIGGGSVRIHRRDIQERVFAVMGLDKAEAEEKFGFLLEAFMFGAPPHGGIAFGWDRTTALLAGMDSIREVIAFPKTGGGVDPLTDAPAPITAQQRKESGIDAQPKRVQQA
# [2] = target: Shiga toxin 2 (Escherichia coli O157:H7) (UniProt P09385+P09386); experiment: E. coli 0.157:H7 Shiga Toxin SOP - stx2 screening assay; type: functional; parameters: scale not given: direction of the effect not stated beside the values; details: 30 µM
SMILES,Percent Effect [1],Percent Effect [2]
C[C@@H]1CN(C(=O)c2ccc(C#N)nc2)CC[C@@]1(O)C1CCOCC1,-2.71%,-2.97%
COCC1CN(C(=O)C2=CCCCC2)Cc2cnn(CC3CC3)c21 (centres undefined),0.918%,-7.05%
CN1CCC(NC(=O)NCCNc2ccccn2)CC1,0.524%,-5.67%
CN1CCCC(c2cccc(Cc3ccccc3Cl)n2)C1 (centres undefined),-5.43%,6.38%
Cc1nn(C)c(C)c1CNCc1ccnc(N2CCOCC2)c1,-2.46%,-9.51%
O=C1CC2(CCN(CC3CC3)C2)CN1c1cccc(F)c1 (centres undefined),0.607%,-32.8%
Fc1cnc(N2C[C@H]3CCC[C@@]3(COc3ccccn3)C2)nc1,0.435%,2.51%
CC(C)Cc1noc(CN2CCN(C(=O)c3ccco3)CC2)n1,-0.114%,-20%
CCOc1nnc(CN(C)C2CCCN(c3cccnn3)C2)s1 (centres undefined),3.86%,-25.9%
O=C(NCc1cc[nH]n1)N1CCCCC(N2CCCC2)C1 (centres undefined),2.84%,14.9%
COc1cccc(C2CC(=O)Nc3nc(N4CCOCC4)sc32)c1OC (centres undefined),63.4%,-3.76%
O=C(NCc1ccccc1-n1cccn1)N1CCN2CCCCC2C1 (centres undefined),-6.8%,3.68%
O=C(CN1C=Nc2ccccc2S1(=O)=O)NCCc1cccs1,0.225%,-2.28%
OCC1CCCCN1c1ccc(-c2nc(-c3ccccc3F)no2)cn1 (centres undefined),-6.87%,-36.1%
O=C(NC1CC1)[C@H]1CC[C@@H]2[C@@H](CCN2c2ncc(F)cn2)O1,-4.13%,-23%
CC(=O)c1ccc(C(=O)NCCCOC(C)c2ccccc2)s1 (centres undefined),-4.7%,-71.8%
COc1ccc(OCCCN2CCOC(Cn3cccn3)C2)cc1 (centres undefined),-0.393%,5.03%
CC(C)c1n[nH]c(C2CN(C(=O)c3csnn3)CCO2)n1 (centres undefined),-5.03%,-13.5%
CC1CCN(S(=O)(=O)c2cccn(CC(=O)NC3CCCC3)c2=O)CC1,-2.16%,1.09%
c1coc(-c2noc(CN3CCC(c4ccn[nH]4)CC3)n2)c1,0.546%,0.0749%
Cc1cnc(NC(=O)N2CCCC2)s1,1.37%,1.43%
CNC(=O)CCc1cc(C)nc(C2CCCN2)c1 (centres undefined),0.0149%,-4.41%
Cc1nn(C)c(C)c1CCC(=O)N1CCCC1Cn1cccn1 (centres undefined),-0.943%,2.75%
CN(C)C(=O)N1C[C@@H]2CC[C@H](C1)N(Cc1ccc3nsnc3c1)C2,6.27%,-56.9%

SMILES,Percent Effect [1],Percent Effect [2]
c1cc(OCc2ccc3c(c2)OCO3)ccc1CNC1CC1,-1.47%,-108%
COc1cc(N2C[C@@H]3COC[C@]3(COc3cccnc3)C2)ncn1,-3.68%,-5.75%
CC(=O)N1CCC[C@H]1C(=O)NCCOc1cccc(Cl)c1,1.97%,-31.3%
COC(=O)CN(C)C1CCc2ccccc21 (centres undefined),-6.57%,28.1%
CC(=O)N(Cc1noc(C)n1)C1CCN(Cc2ccccc2C#N)C1 (centres undefined),2.26%,-3.66%
Cc1ncc2c(n1)CN(Cc1nnc(-c3occc3C)o1)CC2,12.2%,-43.7%
Cc1csc2c(N3CCC(NCCCc4ccncc4)CC3)ncnc12,8.8%,-69.6%
COCCN1C(=O)CC(N2CCN(c3ccc(OC)cc3)CC2)C1=O (centres undefined),-5.68%,3.53%
CCN1CCN(C(=O)c2nc(C)n(-c3ccccc3Cl)n2)CC1,-3.15%,0.607%
Cc1noc(NC(=O)c2ccc(Br)s2)n1,2.08%,49.8%
CCN(Cc1cccc2c1OCO2)C(=O)Nc1ccncc1,-0.0463%,-14.2%
CCN(CC1CCOC1)C(=O)c1ccccc1N1CCOCC1 (centres undefined),-0.562%,23.4%
COc1ccc(Cl)cc1NCC(=O)NCCNc1cnccn1,-0.88%,25.1%
Cn1cnc2c1CCN(Cc1nc(-c3ccsc3)no1)C2,-8.92%,-33%
CC(C)C(C(=O)N1CCCN(Cc2cnn(C)c2)CC1)n1cncn1 (centres undefined),-1.93%,-40.5%
Cc1noc(C)c1CN1CCN(C(=O)Cn2cncn2)CC1,3.12%,7.4%
CCCS(=O)(=O)NC(C)C(=O)NCc1ccc(N2CCCC2)nc1 (centres undefined),2.42%,7.72%
N#Cc1ccc(S(=O)(=O)NC(=O)C2CC2)c(C(F)(F)F)c1,4.77%,9.71%
Cc1cnn(CCNCc2ccc(F)cc2Cl)c1,0.495%,-22.9%
Cc1ccc(CN(C)C(=O)CN2CCCC2Cn2cccn2)o1 (centres undefined),-1.15%,-15.7%
Cc1cc(C)n(CC2CN(CC(=O)Nc3c(C)n[nH]c3C)CCO2)n1 (centres undefined),-0.486%,6.68%
CC(=O)c1cn(CCC(=O)NCCC(=O)O)c2ccccc12,-4.27%,-25.1%
Cc1cc(CN2CCN(CC(O)c3ccccc3)CC2)no1 (centres undefined),-5.08%,3.56%
